Assay in all cases: NCI-60 one-dose screen, 48 h (100 = growth as untreated, 0 = no growth, -100 = all killed)
Assay [1] relates to SK-MEL-2 melanoma. The note with it: 10 µM unless noted.
Assay [2] deals with SN12C renal. To be noted: 10 µM unless noted.
The test system of assay [3] is UO-31 renal. To be noted: 10 µM unless noted.
The test system of assay [4] is TK-10 renal. The note with it: 10 µM unless noted.
The subject of assay [5] is ACHN renal. The note with it: 10 µM unless noted.
For assay [6], the system named is CAKI-1 renal. To be noted: 10 µM unless noted.
Assay [7] concerns A498 renal. To be noted: 10 µM unless noted.
For assay [8], the system named is CCRF-CEM leukemia. To be noted: 10 µM unless noted.
The test system of assay [9] is MOLT-4 leukemia. The note with it: 10 µM unless noted.
For assay [10], the system named is SR leukemia. The note with it: 10 µM unless noted.
The subject of assay [11] is RPMI-8226 leukemia. The note with it: 10 µM unless noted.
Assay [12] concerns OVCAR-8 ovarian. To be noted: 10 µM unless noted.
Assay [13] concerns OVCAR-5 ovarian. The note with it: 10 µM unless noted.
Assay [14] has as its system OVCAR-4 ovarian. The note with it: 10 µM unless noted.
The test system of assay [15] is SK-OV-3 ovarian. The note with it: 10 µM unless noted.
The test system of assay [16] is IGROV1 ovarian. The note with it: 10 µM unless noted.
The subject of assay [17] is OVCAR-3 ovarian. To be noted: 10 µM unless noted.
The test system of assay [18] is HS 578T breast. The note with it: 10 µM.
In assay [19] the test system is NCI/ADR-RES ovarian. To be noted: 10 µM unless noted.

About 83,000 compounds went through this panel and 20% of them were active in at least one assay; those are over-represented in the sample as a whole.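 Plates (96-well) were seeded with cells, treated with compound at one concentration, and incubated for 48 hours before percent growth was determined.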 Values without a mark were called inactive. The source made the active and inactive calls. How the source made its calls: active means growth percent below 10; inactive means the rest.

In the case of `CCOC(=O)c1ccc(NC(=O)NC2=NCCS2)cc1`, the growth in assay [1] was 76.6%; in assay [2], 45.4%; in assay [3], 36.5%; in [4], 97.5%; in assay [5] it was 78.9%; in assay [6], 35.3%. The growth in assay [7] is -7.64% (active); in assay [8] it was 7.22% (active); in assay [9] it was 19.7%; in assay [10] it was 17.6%; in assay [11] it was 13.9%; in assay [12] it was 27.1%. Besides, the growth in [13] is 96.5%; in assay [14] it was 70.6%; in [15] it was 11.5%; in assay [16] it was 21.5%; in assay [17], -53.7% (active); in assay [18] it was 42.7%.

Turning to `O=C(C=P(c1ccccc1)(c1ccccc1)c1ccccc1)CCl`, the growth in [1] was -47.4% (active); in assay [2], -19.3% (active); in assay [3], -95.4% (active); in assay [4], -46.2% (active); in [5] it was -85.7% (active); in assay [6], -74.9% (active). In addition, the growth is -35.8% (active) in assay [7]; -3.6% (active) in [8]; -35.8% (active) in [9]; 3.51% (active) in [10]; -19.2% (active) in assay [11]; -37.1% (active) in assay [12]. The growth is 1.7% (active) in assay [13]; -37.3% (active) in assay [14]; 24.6% in assay [15]; -69.5% (active) in [16]; -85.1% (active) in assay [17]; 18.6% in assay [18]. In assay [19], the growth is -27% (active).

With `O=c1c2sc3ccccc3c2nnn1-c1ccc(F)c(Cl)c1`, the growth is 75.4% in assay [1]; 70.2% in assay [2]; 18.1% in [3]; 29% in [4]; 4.64% (active) in assay [5]; 35.6% in assay [6]. Moreover, the growth in assay [7] was 56.6%; in assay [8] it was 48.6%; in [9], 34.3%; in [10] it was -42% (active); in assay [11], 57.3%; in [12] it was 37.7%. The growth is 51% in [13]; -5.65% (active) in assay [14]; -8.62% (active) in assay [15]; 21.2% in assay [16]; 33% in assay [18]; 64.5% in [19].

With `O=C(Nc1ccc(OS(=O)(=O)c2ccc(F)cc2)cc1)C12CC3CC(CC(C3)C1)C2`, the growth is 86% in [1]; 77.3% in assay [2]; 83.8% in assay [3]; 87.5% in assay [4]; 76.5% in assay [5]; 79.2% in [6]. Further, the growth in [7] is 40.4%; in assay [8], 52.1%; in assay [9], 33.3%; in assay [10] it was 36.3%; in assay [11] it was 12.3%; in assay [12] it was 72.4%. Besides, the growth in assay [13] is 100%; in assay [14], 54.4%; in assay [15], 74.9%; in [16], 90.2%; in [17], 78.2%; in [18], 75.8%. Besides, in assay [19], the growth is 60.2%.

For the compound `FC(F)(F)C1=NNC(c2ccc3ccccc3c2)=NN1`, the growth was 111% in assay [1]; 93.7% in assay [2]; 65.6% in assay [3]; 129% in assay [4]; 90.1% in assay [5]; 102% in [6]. Further, the growth was 90.5% in [7]; 92.4% in assay [8]; 107% in assay [9]; 95% in [10]; 94% in assay [11]; 97.4% in assay [12]. The growth is 96.9% in assay [13]; 96.2% in [14]; 104% in [15]; 103% in assay [16]; 101% in [17].

On to `CCCN(CCC)CC(O)COc1ccccc1C(=O)Nc1ccccc1` (stereo unspecified), for which the growth in assay [1] is 58%; in [2] it was 81.6%; in assay [3] it was 78.1%; in [4] it was 111%; in assay [5] it was 77.2%; in [6], 57.5%. The growth in assay [7] was 53.9%; in assay [8] it was 71.2%; in assay [9], 78%; in assay [10] it was 28.7%; in [11] it was 71.4%; in assay [12], 84.3%. The growth in assay [13] was 115%; in [14], 85%; in assay [15], 67.4%; in assay [16], 113%; in [17] it was 50.3%; in assay [18], 80.9%.

On to `COc1ccc(NC(=O)C2c3ccccc3C(=O)N(CC(C)C)C2c2cccs2)cc1` (stereo unspecified), for which the growth in assay [1] was 102%; in assay [2], 92.1%; in assay [3], 108%; in assay [4], 97.8%; in assay [5], 97.3%; in assay [6], 92.2%. Moreover, the growth in assay [7] was 86.7%; in assay [8], 92.7%; in [9] it was 98.6%; in [10], 96.5%; in [11], 86.3%; in assay [12], 89.1%. The growth in [13] was 97%; in assay [14] it was 93.6%; in [15], 96.5%; in assay [16] it was 117%; in assay [17] it was 102%; in assay [18], 92.2%.

For the compound `C/C(=N\OC(=O)Nc1cccc(Cl)c1)c1ccccc1`, the growth in [1] is 106%; in [2], 95%; in assay [3], 82.8%; in assay [4] it was 109%; in assay [5] it was 101%; in assay [6], 106%. For the same compound, the growth was 42.8% in assay [7]; 89.1% in assay [8]; 89.9% in [9]; 74% in assay [10]; 95.8% in [11]; 104% in assay [12]. Also, the growth in [13] is 91%; in assay [14], 94.7%; in [15], 108%; in assay [16] it was 115%; in assay [17], 113%; in assay [18], 86.4%. In assay [19], the growth was 108%.
